Screens deposited in PubChem by National Center for Advancing Translational Sciences (NCATS).
TDP1 cell noCPT = qHTS for Inhibitors of human tyrosyl-DNA phosphodiesterase 1 (TDP1): qHTS in cells in absence of CPT | DT40 Tdp1-/- hTDP1 cells, no CPT, ATP luminescence, 48 h | Potency, µM (series often up to 46.2 µM), for the others: at the highest dose activity change, negative = growth inhibition, most hits filed as inhibitors | hit rate 15% among 420,000; note: nearly all actives have a fitted effect of over 55% in size
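Growth of hTDP1-complemented DT40 Tdp1-knockout cells is measured by ATP luminescence after at least 48 hr compound exposure at 37 °C, with DMSO substituting for the 20 nM CPT used in the parallel screen.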
KB-3-1 cytotox = kills parental KB-3-1 adenocarcinoma cells | KB-3-1 viability, CellTiter-Glo ATP luminescence, 72 h | Potency, µM (titrated, usually from 46.1 µM), hits mostly cytotoxic | hit rate 1.4% among 400,000 | AID 1347075; note: nearly all actives have a fitted effect of over 60% in size
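Parental KB-3-1 adenocarcinoma cells in phenol-red-free DMEM with 10% FBS were pin-treated with compounds at several concentrations, incubated 72 h at 37 °C, and viability read by CellTiter-Glo luminescence; concentration-effect curves were fitted after normalization.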
HT1080 IDH1KD tx = kills HT-1080 cells with IDH1 knockdown. HT-1080 IDH1 knockdown viability, ATP luminescence, 48 h. Potency, µM (top dose mostly 46.1 µM), for inactives: at the top dose activity, negative = toxicity, actives largely listed as cytotoxic. hit rate 2% among 360,000;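 note: 0% = DMSO wells and -100% = cell-free medium wells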
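% activity derives from luminescence (CellTiter-Glo), normalised to DMSO and no-cell wells. HT-1080-IDH1KD cells, 750/well, had 48 h compound exposure at 37 °C.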
TDP1 cell CPT = growth inhibition of DT40 Tdp1-/-;hTDP1 cells with camptothecin (screen for TDP1 inhibitors) | chicken DT40 Tdp1-/-;hTDP1 cells + 20 nM CPT, ATP luminescence, 48 h | Potency, µM (top dose mostly 46.2 µM), for the others: at the top dose activity change, negative = growth inhibition, most hits filed as inhibitors | hit rate 12% among 420,000 | AID 686979; note: nearly all actives have a fitted effect of over 55% in size
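Chicken DT40 Tdp1-/- cells complemented with human TDP1, 400 cells/well, exposed to compounds plus 20 nM camptothecin for at least 48 h at 37 C; viability read as ATP content by CellTiter-Glo luminescence.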
HT1080-NT tox = kills 2HG-producing HT-1080-NT fibrosarcoma cells. Potency, µM (highest dose often 46.1 µM), for the others: at the top dose activity, negative = less viability, usual class: cytotoxic. HT-1080-NT fibrosarcoma viability, CellTiter-Glo ATP luminescence, 48 h. AID 686970. hit rate 1.6% among 360,000;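 note: NT is the 2HG producing partner of a matched IDH1 knockdown line; 0% = DMSO-treated cells and -100% = media-only wells without cells; nearly all actives have a fitted effect of over 55% in size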
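Viability by CellTiter-Glo luminescence after 48 h compound exposure at 37C of HT-1080-NT cells (750/well, RPMI, 5% FBS). % activity scaled between DMSO wells and medium-only wells, then curve-fitted and categorized by curve class.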
KB-V1 MDR tox = KB-V1 MDR subline cytotoxicity | KB-V1 MDR cells viability, CellTiter-Glo, 72 h | Potency, µM (doses to about 46.1 µM), hits mostly cytotoxic | hit rate 3.4% among 400,000; note: nearly all actives have a fitted effect of over 60% in size
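Cells of the MDR subline KB-V1 are plated, dosed with compound at multiple concentrations, and incubated 72 h at 37 degrees C; CellTiter-Glo is then added and luminescence read after 10 min.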
An asterisk follows results filed as active; i = inactive; ? = inconclusive; / = no result shown; ! = a repeat was not active; [ ] = another dose, or the depositor's remark. Most compounds without a hit are left out; they make up all but 19% or so of the library. Calls come from the whole dose curve; as a rule, active = well fitted curve in the direction sought with a large enough effect; inconclusive = small, poorly fitted or top-dose-only effect, or another doubt; inactive = no such curve, though single readings can be large; an effect the other way counts as inactive or inconclusive. Unless noted, % is set by controls: 0 for no effect and ±100 for the full control effect; potency is the fitted concentration of half-maximal effect.

SMILES | TDP1 cell noCPT | KB-3-1 cytotox | HT1080 IDH1KD tx | TDP1 cell CPT | HT1080-NT tox | KB-V1 MDR tox
COc1cc(/C=C(/C#N)C(=O)Nc2cc(C(F)(F)F)ccc2Cl)ccc1OCC(=O)Nc1cccc(C(F)(F)F)c1 | 23µM* | i | -2% | 18µM* | -4% | i
Cc1c(C(=O)N/N=C/c2ccc(O)c(Br)c2)sc(N)c1C#N | ? | ? | ? | ? | 28% | i
COc1cc(-c2nc3ccc4ccccc4c3c3c2CCC3)cc(OC)c1OC | ? | i | ? | ? | ? | i
Cc1ccc(C)c(S(=O)(=O)N2CCCCC2CCNC(=O)C(=O)NCc2ccncc2)c1 (stereo not given) | ? | ? | -3% | ? | 9% | 2.3µM*
Cc1ccc(S(=O)(=O)N2C[C@@H](C)[C@]3(C2)[C@H](O)[C@H](OC(=O)NCc2ccco2)C[C@H]2C(=O)N(c4ccccc4)C(=O)[C@H]23)cc1 | -1% | i | 2% | -1% | 1% | i
Cc1ccc(NS(=O)(=O)c2ccc(-n3cccn3)cc2)c(Br)c1 | 16µM* | ? | -22% | 18µM*! | -2% | ?
CC1Cc2cc(/C(O)=C3\C(=O)C(=O)N(CCN(C)C)C3c3ccccc3F)ccc2O1 (stereo not given) | -11% | i | -5% | -1% | 3% | i
COC(=O)c1[nH]c2ccc(Br)cc2c1NC(=O)CN1CCN(C2CCCCC2)CC1 | 21µM* | ? | 18µM* | 26µM* | 23µM* | ?
CN(Cc1ccccc1)C(=O)c1cc(S(=O)(=O)N2CCOCC2)cn1C | 2% | i | 3% | 7% | -1% | i
C/C(CCc1oc2ccccc2c1-c1ccc(C)o1)=N/O | 18µM* | i | ? | ? | -26% | i
CN=c1scc(-c2cccs2)n1/N=C/c1ccc(O)c(O)c1O | 5.8µM* | ? | ? | 12µM* | -28% | ?
Cc1cccc(C(=O)Nc2ccc(OCc3cc(=O)n4ccc(C)cc4n3)cc2)c1 | -10% | i | / | -9% | / | i
CCOC(=O)C1(C)CCN1C(=O)c1ccccc1C(F)(F)F (stereo not given) | -21% | i | 17% | -11% | 12% | i
N#CC(c1ccc(N)cc1)C(CC(=O)c1ccccc1)c1ccccc1 (stereo not given) | 29µM* | i | 1% | ? | 1% | i
COc1ccccc1CN(C)C(=O)CSc1nnc(C2CC2)n1C1CC1 | 16µM* | i | 5% | ? | 18% | i
COCCN(C(=O)COC(=O)Cc1c[nH]c2ccccc12)c1c(N)n(Cc2ccccc2)c(=O)[nH]c1=O | 0% | ? | 2% | 12% | 0% | i
CN(CC(=O)NCc1ccccc1)CC(=O)Nc1ccc(Cl)c(C(F)(F)F)c1 | 18µM* | i | -5% | 15µM* | -13% | ?
CN(C1CCCCC1)S(=O)(=O)c1ccc2c(c1)c(=O)c(C(=O)NCc1ccc(Cl)cc1)cn2C | ? | i | / | -20% | / | i
CN(C)N=Nc1nc2c([nH]1)c(=O)n(C)c(=O)n2C | -25% | i | -7% | -4% | 0% | i
CC(C)(C)NC(=O)C(c1c[nH]c2ccccc12)N(C(=O)Cn1nnc(-c2ccc(F)cc2)n1)c1cccc(O)c1 (stereo not given) | 21µM* | ? | ? | ? | -20% | i
CC(=O)N1CCC(O)(c2ccc3c(c2)OCO3)CC1 | 0% | i | -5% | -9% | -9% | i
O=C(NCCN1C(=O)S/C(=C\c2ccc(Cl)c(Cl)c2)C1=O)c1ccc2c(c1)C(=O)N(Cc1ccncc1)C2=O | 12µM* | i | -17% | 13µM* | ? | i
CCOC(=O)N1CCN(C(=O)c2ccccc2NC(=O)COc2ccccc2C)CC1 | 21µM* | i | -3% | ? | -2% | i
CCOC(=O)C1CCC(CN(Cc2ccc(OC)cc2)S(=O)(=O)c2ccc(F)c(C(=O)Nc3ccc(C)c(C)c3)c2)CC1 (stereo not given) | -4% | i | / | ? | / | i
Cc1cc(NC2=CC(=O)C(=O)c3ccccc32)no1 | 12µM* | ? | ? | 6.5µM* | ? | 18µM*
SMILES | TDP1 cell noCPT | KB-3-1 cytotox | HT1080 IDH1KD tx | TDP1 cell CPT | HT1080-NT tox | KB-V1 MDR tox
CC(C)COc1ccc(CSCCNC(=S)Nc2ccccc2)cc1 | 15µM* | i | ? | ? | ? | 26µM*
COc1ccc(S(=O)(=O)N(C)CC(=O)NCc2ccco2)cc1OC | -10% | i | -1% | -4% | -4% | i
O=C(Cc1ccc(S(=O)(=O)N2CCOCC2)s1)N1CCN(S(=O)(=O)c2cccc(Cl)c2)CC1 | 16µM* | i | -14% | 16µM* | 0% | i
COc1cc(/C=N/NC(=O)c2cccc(S(=O)(=O)N3CCOCC3)c2)cc(OC)c1O | -10% | i | 3% | -24% | 9% | i
O=C(/C=C/c1cccc([N+](=O)[O-])c1)c1ccc2c(c1)OCCO2 | 18µM* | i | ? | ? | ? | ?
O=C1NC[C@H](CCCCN2CCN(CCc3ccc(O)cc3)C(=O)C2=O)N(CCc2ccc(O)cc2)C1=O | -6% | i | 7% | 3% | 14% | i
CCOC(=O)c1ccccc1NC(=O)c1sc2ncn(Cc3cccc(F)c3)c(=O)c2c1C | -25% | i | / | ? | / | i
CCc1cnc2c(c1SCC(=O)Nc1ccc(Cl)cc1)c(=O)n(C)c(=O)n2C | -5% | i | / | -13% | / | i
CCC(C)Sc1cccc(-c2nc3ccccn3c2NCc2ccccc2)c1 (stereo not given) | ? | i | -7% | ? | -20% | ?
COc1ccc(-n2cc(CNCCCn3ccnc3)c(-c3ccccc3Cl)n2)cc1 | ? | i | -16% | ? | -16% | i
COCCn1c(SCC(=O)N2CCN(c3ccccc3)CC2)nc2c(c1=O)SC(C)C2 (stereo not given) | 18µM* | i | -1% | 21µM* | -10% | i
O=C(NCCCN1CCCC1=O)c1ccc(S(=O)(=O)Nc2cccc(C(F)(F)F)c2)cc1 | 21µM* | i | -4% | ? | -12% | i
CCC(CC)c1nnc(NC(=O)C2CC(=O)N(C3CCCC3)C2)s1 (stereo not given) | -12% | i | 5% | -3% | 4% | i
CNC(=O)c1c(NC(=O)CCS(=O)(=O)c2ccc(C)cc2)sc(C)c1C | ? | i | 2% | ? | -14% | i
O=c1c(-c2ccc(F)cc2)nc2cnc(N3CCOCC3)nc2n1C[C@H]1CCCO1 | -2% | / | / | -6% | / | /
Cc1cccc(-n2nnnc2SCn2nnc3ccccc3c2=O)c1 | ? | i | -5% | ? | 6% | 13µM*
